Rows were chosen to be rich in hits. Some 4.3% of all compounds tested hit in one or more screens of this group.
SMARCA2 act – increases SMARCA2 function in MMTV reporter cells; MG213 cells, MMTV-luciferase reporter, dexamethasone, overnight; activation, % at 9.1 µM; actives 1% (n = 370,000); in the data active = activation above about 7.8%;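 note: 0% = vehicle wells and 100% = reference activator wells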
HSF-1 act – increases HSF-1 driven luciferase reporter signal; NIH3T3-HGL HSF-1 luciferase reporter, MG132, 8 h; 100% = twice DMSO control signal; activation, % at 9 µM; actives 1.7% (n = 300,000); AID 504408;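 active = mean replicate activation of at least 50% with a set share of replicates each reaching 50%; inconclusive = only one of those two conditions met; inactive = mean below 50% and too few replicates reaching it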;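 note: 0% = median of the neutral control wells and 100% = twice that signal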
MITF TRPM1 HTS – activators of MITF-driven TRPM1 promoter activity in SK-MEL-5 cells; SK-MEL-5 TRPM1-promoter luciferase, 24 h; % of positive control, neutral wells = 0; activation, % at 12.5 µM; actives 0.75% (n = 300,000); AID 588334;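 active = mean activation of at least 80% with every replicate also reaching 80%; inconclusive = mean reaches 80% but some replicate falls short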;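 note: 0% = neutral control wells and 100% = parthenolide positive control wells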
esBAF inh – SWI/SNF esBAF complex inhibition | reporter increase, % at 12.5 µM | actives 2% (n = 350,000) | AID 602393 | mouse ES cells, Bmi1-luciferase knock-in reporter, 24 h; 100% = twice the neutral-well signal; in the data active = activation above about 40%; inconclusive = no clear call, values can overlap the other calls;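 note: 0% = median of the plate's neutral control wells and 100% = double that signal; a rise in the Bmi1 reporter signal indicates esBAF inhibition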
HSF1 inhib – HSF1 inhibition | NIH3T3-HGL HSE-luciferase, MG132-induced, luminescence 8 h; hits give low values | activity change, negative = inhibition, % at 7.5 µM (by protocol) | actives 0.77% (n = 300,000) | AID 2098;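 active = more than half of replicate wells show activity change below -50%, luminescence cut by over half; inconclusive = some wells, but at most half, below -50%; inactive = no replicate well below -50%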;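 note: luciferase reports HSF-1 transcriptional activity via heat shock element; 0% = median of DMSO wells and -100% = zero luminescence signal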
Wnt bcat act – activates Wnt/beta-catenin signaling in a reporter cell assay | activator, plate reader | activation, % at 9.35 µM | actives 1.2% (n = 300,000) | AID 743398; in the data active = activation above about 30%, passing the limit was not always enough; inconclusive = no clear call, values can overlap the other calls;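 note: 0% = neutral control wells and 100% = positive control wells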
Starred values were filed as active, the others as inactive.

For O=C(Nc1ccc(Cl)cc1Cl)c1ccc2c(c1)OCCO2 the results were SMARCA2 act -1, MITF TRPM1 HTS 50, esBAF inh -5 and Wnt bcat act 52*.
`C[C@@H]1CN([C@@H](C)CO)C(=O)c2cccc(NS(C)(=O)=O)c2O[C@H]1CN(C)C(=O)Nc1ccc2c(c1)OCO2` gave esBAF inh -1.
For COc1ccc(NC(=O)N(C)C[C@@H]2Oc3c(NC(=O)Nc4ccc5c(c4)OCO5)cccc3C(=O)N([C@H](C)CO)C[C@@H]2C)cc1 the results were esBAF inh 4.
For CC(C)OC(=O)CSc1nc2c(cc1C#N)CCCCC2 the results were SMARCA2 act 5, HSF-1 act 13, MITF TRPM1 HTS 34, esBAF inh 71*, HSF1 inhib -1 and Wnt bcat act 10.
`Cc1cc(Cl)cc2c1NC(=O)[C@]21[C@@H]2C(=O)N(Cc3ccccc3)C(=O)[C@@H]2[C@@H]2CCCN21` gave SMARCA2 act -1, HSF-1 act 4, MITF TRPM1 HTS 6, esBAF inh -5, HSF1 inhib 7 and Wnt bcat act -5.
`CC(=O)c1ccc(N=C2C(=O)Nc3ccccc32)cc1` gave SMARCA2 act -2, HSF-1 act 62*, esBAF inh 3, HSF1 inhib 47 and Wnt bcat act 0.
For CCCNC(=O)C[C@@H]1CC[C@@H]2[C@H](COc3ccc(NC(=O)COC)cc3C(=O)N2C)O1 the results were esBAF inh -4.
CCn1c(C)nc2cc(-c3nc4n(n3)Cc3ccccc3-4)ccc21 was read as HSF-1 act -93, MITF TRPM1 HTS -97, esBAF inh -89, HSF1 inhib -93* and Wnt bcat act -11.
Screening O=C(Oc1ccc(-c2cnc3ccccc3n2)cc1)c1cc([N+](=O)[O-])ccc1Cl returned SMARCA2 act 4, HSF-1 act 80*, MITF TRPM1 HTS 60 and HSF1 inhib 47.
For Cc1oc(C(C)(C)C)cc1C(=O)Nc1ccc2c(c1)OCO2 the results were SMARCA2 act -1, HSF-1 act 21, esBAF inh inconclusive, HSF1 inhib 2 and Wnt bcat act 16.
For COc1ccc(Nc2nc3cc(-c4ccsc4)sc3c(=O)n2C)cc1OC the results were SMARCA2 act 3, esBAF inh 30 and Wnt bcat act 10.
CCOC(=O)c1cc(-c2ccccc2C)nn1Cc1cc(CC)no1 was read as SMARCA2 act 3, MITF TRPM1 HTS 58, esBAF inh 39 and Wnt bcat act 8.
C#CCn1c(=NC(=O)c2ccc(Cl)s2)sc2cccc(OC)c21 was read as SMARCA2 act 0, HSF-1 act 32, MITF TRPM1 HTS 65, esBAF inh 50*, HSF1 inhib 15 and Wnt bcat act -6.
For O=C(Nc1ccc(Cl)c(Cl)c1)Nc1ccccc1C(=O)O the results were SMARCA2 act 4, HSF-1 act 68*, MITF TRPM1 HTS 9, esBAF inh -34, HSF1 inhib 27 and Wnt bcat act -1.
Screening C[C@H](CO)N1C[C@H](C)[C@H](CN(C)C(=O)Nc2cccc3ccccc23)Oc2ccc(NS(=O)(=O)c3cccs3)cc2CC1=O returned esBAF inh 1.
O=C(C[C@@H]1C=C[C@@H](NS(=O)(=O)c2cccc(F)c2)[C@@H](CO)O1)N1CCCCC1 was read as esBAF inh -4.
CN1CCc2c(sc(NC(=O)Cc3ccccc3)c2C(N)=O)C1 was read as SMARCA2 act -3, HSF-1 act 21, esBAF inh -7, HSF1 inhib 2 and Wnt bcat act 2.
`C[C@H](CO)N1C[C@H](C)[C@H](CN(C)Cc2ccncc2)Oc2c(NC(=O)Nc3ccc4c(c3)OCO4)cccc2C1=O` gave esBAF inh 11.
`Cn1cnc(S(=O)(=O)N[C@@H]2CC[C@@H](CC(=O)N3CCN(c4ccccc4)CC3)O[C@H]2CO)c1` gave esBAF inh -12.
Screening COc1cccc(NC(=O)N2C[C@H](O)COC[C@@H]3O[C@@H](CC(=O)NCCCN4CCOCC4)CC[C@H]32)c1 returned esBAF inh 2.
Screening O=C(CCc1nnc(Cc2cccc(C(F)(F)F)c2)o1)NCC(F)(F)F returned SMARCA2 act 1, HSF-1 act inconclusive, MITF TRPM1 HTS 11, HSF1 inhib 4 and Wnt bcat act 3.
Cc1ccc(NS(=O)(=O)c2cc(C(=O)N3CCc4ccccc4C3)ccc2Cl)cc1 was read as SMARCA2 act 0, HSF-1 act 67*, MITF TRPM1 HTS 0, esBAF inh -3, HSF1 inhib 31 and Wnt bcat act -1.
`CC(=O)c1c(C)[nH]c(C(=O)Nc2ccc(Cl)cc2)c1C` gave SMARCA2 act 2, HSF-1 act 32, MITF TRPM1 HTS 77, esBAF inh 60*, HSF1 inhib 18 and Wnt bcat act 14.
`CCOC(=O)c1sc2nc(-c3ccccc3)ccc2c1N` gave SMARCA2 act 1, HSF-1 act 9, MITF TRPM1 HTS 36 and HSF1 inhib -11.
For O=C(c1cccs1)N1N=C(c2ccccc2)CC1c1ccccc1O (stereo not given) the results were SMARCA2 act -3, MITF TRPM1 HTS -8 and Wnt bcat act 0.
For Clc1ccc(SCc2csc(N3CCOCC3)n2)cc1 the results were SMARCA2 act 1, HSF-1 act 72*, MITF TRPM1 HTS 12, HSF1 inhib 36 and Wnt bcat act -1.
`CC(C)c1ccc(-c2nn(-c3ccccc3)cc2C2C(C#N)=C(N)OC3=C2C(=O)CC(C)(C)C3)cc1` (stereo not given) gave SMARCA2 act -2, HSF-1 act 22, esBAF inh 52*, HSF1 inhib 22 and Wnt bcat act 6.
Screening COc1cc(C=O)ccc1OCc1ccc(Cl)nc1 returned SMARCA2 act -1, HSF-1 act 28, MITF TRPM1 HTS 64, esBAF inh 63*, HSF1 inhib 19 and Wnt bcat act 38*.
Screening CCN(CC)S(=O)(=O)c1cccc(NC(=O)/C=C/c2ccc([N+](=O)[O-])cc2)c1 returned SMARCA2 act -6, HSF-1 act 70*, MITF TRPM1 HTS -2, esBAF inh 18, HSF1 inhib 14 and Wnt bcat act -9.
CO[C@H]1CN(C)C(=O)c2cc(NC(=O)C3CCCC3)ccc2OC[C@@H](C)N(C)C[C@@H]1C was read as esBAF inh 1.
Screening Cc1cc(C(=O)N/N=C/c2cn(C)nc2C)c2ccccc2n1 returned SMARCA2 act -3, HSF-1 act -4, MITF TRPM1 HTS 5, esBAF inh -8, HSF1 inhib -3 and Wnt bcat act 1.
Screening CCc1ccccc1NC(=O)c1cccc(NC(=O)/C=C/c2ccco2)c1 returned SMARCA2 act -2, HSF-1 act 31, MITF TRPM1 HTS 2, HSF1 inhib 9 and Wnt bcat act 110*.
For Nc1c(C(=O)Nc2ccc3c(c2)OCCO3)nnn1Cc1ccc(Br)cc1 the results were SMARCA2 act 5, HSF-1 act 56*, MITF TRPM1 HTS 111*, esBAF inh 126*, HSF1 inhib 30 and Wnt bcat act 36*.

Compound activity from PubChem.
